# Experimental data taken from PubChem BioAssay (NCI).
# The panel holds about 79,000 compounds, 15% with a hit somewhere; the sample as a whole holds those more often. Unmarked numbers belong to inactive results. Activity calls are given as the source filed them. Rule as the data show it: active = growth inhibition above about 70%; inactive = the rest.
# Assay: NCI Yeast Anticancer Drug Screen. Data for the bub3 strain (AID 167)
# Conditions: S. cerevisiae bub3 mutant strain, stronger effect = higher value
# Protocol: Growth inhibition of yeast strains with defined genetic alterations is measured as a screen for potential anti-cancer activity. Selected strains with alterations in DNA damage repair or cell cycle control were exposed to compounds and growth inhibition was measured relative to vehicle treated controls. The strain used in this assay is bub3
# [1] = at 5.0 µM (retest, dose inferred, filed as 0.5)
# [2] = at 50.0 µM (retest, dose inferred, filed as 5.0)
Compound,growth inhibition [1],growth inhibition [2],growth inhibition (at 50.0 µM)
COc1ccc2nc(NC(=O)Nc3c(Cl)cccc3Cl)sc2c1,2%,99% (active),98.7% (active)
COc1cc(/C=C\C(=O)c2cccc(O)c(=O)c2)cc(OC)c1OC,2%,67%,65.5%
CN1C/C(=C\c2ccc(Cl)cc2)C(=O)/C(=C/c2ccc(Cl)cc2)C1,84% (active),97% (active),87.8% (active)
O=[N+]([O-])c1ccc(CCCl)c(CCl)c1,-55%,79% (active),90.3% (active)
CC(=O)NNc1ccc(Cl)cc1[N+](=O)[O-],3%,19%,77.3% (active)
NNc1cc(Cl)ccc1Cl,89% (active),99% (active),91.5% (active)
CC/C(=C(\CC)c1ccc(O)c(CN(CCO)CCO)c1)c1ccc(O)cc1,-5%,25%,12.5%
Cc1ccc(O)c(N=Nc2ccc(Cl)cc2)c1,1%,-8%,4.4%
O=C1c2ccccc2SCC12OC2c1ccc(Cl)cc1 (configuration not stated),21%,91% (active),94.9% (active)
C1=C(C2=CCCc3ccccc32)c2ccccc2CC1,-2%,34%,5.5%
CCCCCCCCCCCCNC(=O)C[n+]1ccc(C(N)=O)cc1,-9%,94% (active),29.2%
O=[N+]([O-])c1ccc(/C=N\OCc2cscn2)cc1,-6%,88% (active),-19.4%
Cc1cccc(/C=N/Nc2ccccn2)n1,15%,41%,37.6%
Nc1cc(Br)c2cccnc2c1O,35%,98% (active),93.7% (active)
